High-throughput results from PubChem BioAssay.
Compounds with a hit are over-represented: about 2.5% of the library has one in this group of screens.
Ecoli rRNA inh: reduced GFP signal of wild-type E. coli, primary screen, bacterial rRNA inhibitor project, GFP/RFP fluorescence, OD600, single point; GFP signal change (wild-type ribosome), % (concentration not given with the values); E. coli WT GFP vs humanized-ribosome RFP mutants, 24 h; active compounds read low; DMSO median 0, no signal -100; hit rate 1.6% among 350,000; AID 720706, 2013;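 active = significant combined selectivity score with lowered wild-type GFP, culture density cut under 30%, mutant RFP and density less affected; inactive = any of these conditions unmet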
RAD52 anneal inh: RAD52 DNA annealing inhibitors, primary screen, biochemical, FRET, single point, set 2 | DNA repair protein RAD52 homolog (Homo sapiens), P43351 | recombinant RAD52 DNA annealing, FRET fluorescence | inhibition, % at 18.7 µM | hit rate 0.46% among 360,000;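 active = every replicate showing at least 50% inhibition; inconclusive = mean inhibition at least 50% but not in every replicate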
AF4-AF9 inh: inhibitors of AF4 peptide binding to AF9, primary screen, biochemical, AlphaScreen, biotin-AF4 peptide, FLAG-AF9, single point | inhibition, % at 10 µM | AID 651704, 2012 | hit rate 0.47% among 350,000;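 active = every replicate reaching a set inhibition limit, whatever the replicate mean, cut at about 25% in these data; inconclusive = mean inhibition reaches that limit but some replicates miss it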
Casp6 inh: human caspase-6 inhibitors, primary screen, biochemical, VEID-R110 fluorescence, single point, set 2; P55212; purified caspase-6, Z-VEID-R110 cleavage fluorescence; inhibition, % at 12.5 µM; hit rate 0.53% among 350,000; AID 686996, 2013;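 active = mean inhibition across replicates at least about 35%, with every replicate also reaching that limit, limit read from the data; inconclusive = only one of the two criteria met; inactive = neither criterion met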
Target sequence (P55212 24-179 limits assumed): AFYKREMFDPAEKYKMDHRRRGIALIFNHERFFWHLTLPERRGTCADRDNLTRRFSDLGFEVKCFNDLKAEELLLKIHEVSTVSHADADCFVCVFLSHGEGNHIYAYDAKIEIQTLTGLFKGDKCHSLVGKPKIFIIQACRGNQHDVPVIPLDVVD
Target sequence (P55212 194-293 limits assumed): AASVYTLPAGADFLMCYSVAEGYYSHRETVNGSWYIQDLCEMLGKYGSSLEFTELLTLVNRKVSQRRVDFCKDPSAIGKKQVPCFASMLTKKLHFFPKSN
NSD2 inh: NSD2 histone methyltransferase inhibitors, primary screen, biochemical, AlphaScreen, single concentration, set 2. NSD2 peptide methylation, 120 min. inhibition, % at 12.5 µM. hit rate 0.54% among 310,000; in the data active = inhibition above about 50%
RAD52 DNA ctr: DNA-binding compounds via dye displacement, dose response, artefact control for RAD52 inhibitor project, biochemical, fluorescence polarization, cherry-pick; hit rate 8% among 1,000; AID 652128, 2013; shares compounds with RAD52 anneal inh; Salmon sperm DNA/acridine orange FP displacement; AC50, µM;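 active = fitted half-maximal concentration for signal loss at or below twice the highest dose tested, in every separate run, actives reach about 64 µM in these data; inconclusive = runs disagree, or flat partial signal loss, or poor fit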
Numbers stand for hits; n = inactive; u = inconclusive; x = not tested or not shown.

SMILES	Ecoli rRNA inh	RAD52 anneal inh	AF4-AF9 inh	Casp6 inh	NSD2 inh	RAD52 DNA ctr
CN1CCN(C(=O)c2cc3c(c(-c4cccc(-c5cc6ccccc6o5)c4)n2)[C@H](CCO)N(S(=O)C(C)(C)C)C3)CC1 (some centres undefined)	n	n	n	n	x	x
COCC(=O)N(C)C[C@@H]1Oc2cc(C3=CCCCC3)ccc2S(=O)(=O)N([C@H](C)CO)C[C@H]1C	n	n	n	n	x	x
c1ccc2c(NCCc3c[nH]c4ccccc34)c3ccccc3nc2c1	n	97.1	43.7	n	n	41.4µM
CCn1c2ccccc2c2cc(CN3CCN(Cc4cc(OC)ccc4O)CC3)ccc21	n	54.1	n	n	n	n
OCCCNc1c2ccccc2nc2ccccc12	n	94.8	n	n	n	52.8µM
CCCNC(=O)Nc1ccc2c(c1)C(=O)N(C)[C@@H]1CC[C@H](CC(=O)NC3CCC3)O[C@H]1CO2	n	n	n	n	x	x
N#Cc1ccc(N)cc1OCCCN1CCCCC1	n	86.1	n	n	n	n
O=C(c1ccc(Cn2c(=S)[nH]c3ccc(N4CCOCC4)cc3c2=O)cc1)N1CCC(N2CCCCC2)CC1	n	87.2	n	n	n	n
C/C(=N/Nc1ncc(Br)cn1)c1ccc(Br)cc1	n	n	n	n	n	x
CCOC(=O)c1cc(Cl)c2c(ccc3ccccc32)n1	n	n	n	n	n	x
O=C(NCC[C@H]1CC[C@H](NC(=O)Nc2cc(F)ccc2F)[C@H](CO)O1)Nc1ccc(F)cc1	n	n	n	n	x	x
COc1ccccc1NC(=S)NC12CN3CN(CN(C3)C1)C2	n	79.2	n	n	n	n
COc1ccc(C(C(=O)NC2CCCCC2)n2c(=O)c(-c3ccco3)nc3ccccc32)cc1 (centres undefined)	n	n	x	n	x	x
Fc1cccc(NCCc2c[nH]c3ccccc23)n1	n	n	n	n	n	x
C/C(=N\Nc1nc2ccccc2[nH]1)c1cc2ccccc2o1	x	x	x	x	n	x
C[C@H](CO)N1C[C@H](C)[C@H](CN(C)C(=O)Nc2ccc3c(c2)OCO3)OCCCC[C@H](C)Oc2ccc(NC(=O)NC3CCCCC3)cc2C1=O	n	x	x	x	x	x
C(#Cc1ccccc1)C[N+]1(CC#Cc2cccc3ccccc23)CCCC1	n	65.9	n	n	n	n
Cc1sc2cc3c(c(C(=O)c4ccccc4)[n+]2c1C)-c1cccc2cccc-3c12	n	102.8	25.4	n	n	61.1µM
COc1ccc(NC(=O)N(C)C[C@H]2OCCCC[C@H](C)Oc3ccc(NS(=O)(=O)c4cn(C)cn4)cc3C(=O)N([C@H](C)CO)C[C@@H]2C)cc1	n	n	n	n	x	x
Cc1ccc(C(CC(=O)c2ccc(Cl)cc2)C(=O)O)cc1 (centres undefined)	n	n	n	n	n	x
C[C@@H]1CCCCO[C@H](CN(C)Cc2ccc(Cl)c(Cl)c2)[C@H](C)CN([C@@H](C)CO)C(=O)c2cc(NC(=O)Cc3ccccc3)ccc2O1	n	n	n	n	x	x
Cc1ccccc1NC(=O)CSC1=C(C#N)C(c2ccsc2)CC(=O)N1 (centres undefined)	x	x	x	x	n	x
Cc1cc(CNC(=O)COc2cc(F)ccc2[N+](=O)[O-])c2ccccc2n1	n	n	n	n	n	x
CC(C)NC(=O)Nc1ccc2c(c1)C(=O)N([C@@H](C)CO)C[C@@H](C)[C@H](CN(C)C(=O)CCCN(C)C)OCCCC[C@@H](C)O2	n	x	x	x	x	x
COc1ccc(C)cc1Nc1n[n+](-c2ccccc2)c(-c2ccc(OC)c(OC)c2OC)s1	n	n	x	n	x	x
SMILES	Ecoli rRNA inh	RAD52 anneal inh	AF4-AF9 inh	Casp6 inh	NSD2 inh	RAD52 DNA ctr
COc1cc(COCC(O)CN2CCN(CCN3C(=O)c4cccc5cccc(c45)C3=O)CC2)cc(OC)c1OC (centres undefined)	n	84.7	n	n	n	n
O=C(NCCCN1CCCC1)c1cc2c(Cl)nc3ccccc3c2s1	n	63.1	n	n	x	42.3µM
O=C(CC(C(=O)O)c1cccc(Br)c1)c1ccc(Cl)cc1 (centres undefined)	n	107.8	n	n	n	n
O=C1c2ccccc2C(=O)c2c(NCCCN(CCO)CCO)cccc21	n	93.1	u	n	n	4.26µM
CCC(C)Sc1ccc([C@H]2N[C@@](Cc3ccccc3)(C(=O)OC)[C@H]3C(=O)N(C)C(=O)[C@@H]23)cc1 (some centres undefined)	n	97.8	n	n	x	n
OC(c1ccccc1)(c1ccccc1)C1CCN(CCCOc2ccccc2Cl)CC1	n	54.6	n	n	x	n
C[C@H](CO)N1C[C@H](C)[C@H](CN(C)Cc2ccncc2)OCCCC[C@H](C)Oc2ccc(NC(=O)CCC(F)(F)F)cc2C1=O	n	n	n	n	x	x
Cc1c(OCC(=O)NC2CC(C)(C)NC(C)(C)C2)ccc2c1oc(=O)c1ccccc12	n	71.9	n	n	n	n
CC(=O)OCCc1c2ccccc2c(CCCN(C)C)c2ccccc12	n	69.3	n	n	n	n
Cc1ccc2c(=O)c(CN3CCCCCC3)c(C)[nH]c2c1C	n	n	n	n	n	n
CN(C)CCn1cnc2c(c1=N)C(c1ccccc1)c1ccc3ccccc3c1O2 (centres undefined)	n	n	n	n	n	n
CN(C)CCCNc1c2c(nc3ccccc13)CCC2	n	78.2	n	n	n	n
COCC(=O)O[C@]1(CCN(C)CCCc2nc3ccccc3[nH]2)CCc2cc(F)ccc2[C@@H]1C(C)C	n	54.3	n	n	x	n
O=C(NCCCCCCCN1CCCCCCC1)C(C1CCCCC1)C1CCCCC1	n	81.8	u	n	n	n
COc1ccc2c3c(n(C)c2c1)[C@@H](CO)N(C(=O)CN1CCOCC1)CC31CN(C)C1	n	n	x	x	x	x
COc1cccc(NC(=O)N(C)C[C@@H]2Oc3ncc(C#Cc4cccnc4)cc3C(=O)N([C@@H](C)CO)C[C@H]2C)c1	n	n	n	n	x	x
COc1ccc(NC(=O)N[C@H]2CC[C@H](CCNS(=O)(=O)c3ccccc3F)O[C@@H]2CO)cc1	n	n	n	n	x	x
Cc1ccc(C)c(OCC(O)CN2CCN(CCN3C(=O)c4cccc5cccc(c45)C3=O)CC2)c1 (centres undefined)	x	98.8	n	n	n	n
CCc1c(C2CC2)ncn1Cc1cccc(-c2ccccc2)c1	n	77.5	n	n	x	n
COc1ccc(CCNc2c3ccccc3nc3ccccc23)cc1OC	n	83.4	n	n	n	n
N#CCSc1ncnc2ccccc12	n	n	n	x	n	x
